Screening data as filed in PubChem BioAssay.
aSyn UTR act: Activators via SNCA 5'UTR binding, MLPCN | AID 1814, 2009 | alpha-synuclein 5'UTR reporter, activators screen | activity score, % (tested at 7.5 µM), hits read low | 300,000 tested, 7.1% active; in the data active = activity score below about -60%
Each line names hits and unclear results; the compound was inactive in the other large screens. Not all results are given here.

Cc1ccccc1CSc1ccc(-c2ccc3c(c2)OCO3)nn1	aSyn UTR act -83
Cc1nnc(-c2ccccc2)c(=O)n1/N=C/c1c(O)ccc2ccccc12	none
CSc1cccc(NC(=S)Nc2ccc(F)cc2)c1	aSyn UTR act -196.4
Cc1ccc(NC(=O)N2C(=O)C3(OCCO3)c3ccccc32)cc1	aSyn UTR act -165
COc1cccc(N2CCN(C(=O)c3ccc(CS(=O)c4ccccc4Cl)o3)CC2)c1 (stereo not given)	none
Cc1ccc(OCc2cc(C(=O)N(CCO)Cc3cccs3)no2)cc1C	aSyn UTR act -81
COc1ccc(C(=O)O/N=C(\N)c2cccc(C)c2)cc1OC	aSyn UTR act -165.2
O=C(N/N=C/c1ccc([N+](=O)[O-])o1)c1ccc2c(c1)OCO2	none
C/C(=N\NC(=O)c1ccccc1)c1ccc(NC(=O)c2cccs2)cc1	aSyn UTR act -108
CCOc1ccc(C(=O)O/N=C(\N)c2ccccn2)cc1OCC	aSyn UTR act -102.6
Cc1cc(NC(=O)c2noc3c2CCCCC3)no1	aSyn UTR act -168
Cc1ccccc1NC(=O)c1ccc2ccccc2c1	aSyn UTR act -150
COc1cccc(N2CCN(c3ncccn3)CC2)c1	aSyn UTR act -104
Cc1ccnc(NS(=O)(=O)c2ccc(NC(=O)COc3ccccc3)cc2)n1	none
CC(=O)Oc1ccc(-c2csc(Nc3ccc(Cl)cn3)n2)cc1	aSyn UTR act -135.1
Cc1sc(=NC(=O)c2ccco2)n(C)c1-c1ccc(Cl)cc1	aSyn UTR act -101.3
Cc1ccc(N2C(=O)c3n[nH]c(C)c3C2c2ccco2)cc1 (stereo not given)	aSyn UTR act -65.2
Cc1ccc2sc(N3CCN(C(=O)c4ccc([N+](=O)[O-])o4)CC3)nc2c1C	aSyn UTR act -76
Cc1csc(NC(=O)c2ccc(Cl)nc2)n1	aSyn UTR act -92.7
COc1ccc2cc(CN(CC3CCCO3)S(=O)(=O)c3ccc(C(C)=O)cc3)c(=O)[nH]c2c1 (stereo not given)	aSyn UTR act -78
CCOC(=O)C1CCCN(C(=O)c2ccc3oc(Cc4ccccc4)nc3c2)C1 (stereo not given)	aSyn UTR act -207.5
CN1CCN(C(=O)c2ccc3c(c2)NC(=O)/C(=C/c2ccccc2)S3)CC1	aSyn UTR act -88
COc1cccc(CNC(=O)CN2C(=O)CSc3ccc(S(=O)(=O)N4CCCCC4)cc32)c1	aSyn UTR act -160
N#Cc1c(-c2ccccc2)c(-c2ccccc2)nn(CC(=O)NNC(=O)Nc2ccccc2)c1=O	aSyn UTR act -92
CC(C)c1ccc(C(=O)Nc2cccnc2)cc1	aSyn UTR act -96
COc1ccc(CCn2c(=N)c(C(=O)NC3CCCC3)cc3c(=O)n4ccccc4nc32)cc1OC	aSyn UTR act -61.9
O=S(=O)(c1ccc(NC(=S)Nc2ccc3c(c2)OCO3)cc1)N1CCOCC1	aSyn UTR act -227
COc1ccc(OCc2cc(C(=O)N3CCN(C4CCCC4)CC3)no2)c(Cl)c1	aSyn UTR act -80
O=C(NC(=S)Nc1cccc([N+](=O)[O-])c1)c1ccccc1	aSyn UTR act -170
COc1cccc(NC(=O)C(=S)NC2CCCCC2)c1	aSyn UTR act -85
O=C(N=Nc1c(O)n(C2OC(=O)c3ccccc32)c2ccccc12)c1ccco1 (stereo not given)	aSyn UTR act -109.5
Cc1nnc(SCc2nc3ccccc3s2)n1-c1ccccc1	aSyn UTR act -194.6
Oc1c(C=C2N=c3ccccc3=N2)sc(=S)n1-c1ccc(F)cc1	aSyn UTR act -65
O=C(Cn1nnc(-c2ccccc2)n1)N1CCCCC1	aSyn UTR act -70.3
CCOC(=O)c1c(C)[nH]c(N=Nc2ccc(OC)cc2)c1C	aSyn UTR act -249
CC(=O)O[C@H]1C(=O)[C@@]2(C)[C@H]([C@H](OC(=O)c3ccccc3)[C@]3(O)C[C@H](OC(=O)[C@H](O)C(NC(=O)c4ccccc4)c4ccccc4)C(C)=C1C3(C)C)[C@]1(OC(C)=O)CO[C@@H]1C[C@@H]2O (stereo not given in full)	none
O=c1c(-c2ccc(O)cc2)coc2cc(O)cc(O)c12	aSyn UTR act -99.2
Cc1ccc(-c2nc3ccccc3[nH]2)s1	aSyn UTR act -80.3
CC1CCC(NC(=O)CNC(=O)c2cccs2)CC1 (stereo not given)	aSyn UTR act -88
c1csc(-c2ccc3ccccc3n2)c1	aSyn UTR act -140
COc1ccccc1NC1=C(Cl)C(=O)N(C2CCCCC2)C1=O	aSyn UTR act -91
CCOc1cc2c3c(c1)C(C)=CC(C)(C)N3C(=O)C2=O	aSyn UTR act -74
CCOC(=O)c1nc(N/N=C/c2ccccc2)sc1Br	aSyn UTR act -82
C/C(=N/NC(=O)c1ccc(C)s1)c1cccc(NC(=O)COc2ccc(Cl)cc2Cl)c1	aSyn UTR act -126
COc1cc(C2Nc3ccc4ncccc4c3C3=C2C(=O)CCC3)ccc1O (stereo not given)	aSyn UTR act -102
CCN=C1NN=C(c2c[nH]c3ccccc23)CS1	aSyn UTR act -68
COc1cccc(NC(=O)c2ccc3nsnc3c2)c1	aSyn UTR act -151
O=C(N/N=C/c1c[nH]c2ccccc12)c1ccc2c(c1)OCCO2	aSyn UTR act -140
O=Cc1sc(Nc2ccccc2)nc1Cl	aSyn UTR act -117
CCN1/C(=C/c2ccc3cccc(C)c3[n+]2CC)Sc2ccccc21	aSyn UTR act -134
CCC(=O)Nc1cccc(NC(=O)c2cc3ccccc3o2)c1	aSyn UTR act -168
COC(=O)C(=Cc1ccccc1[N+](=O)[O-])C(=O)OC	aSyn UTR act -240
COc1cc(/C=N/Nc2nc3ccccc3[nH]2)ccc1O	aSyn UTR act -270.3
Cn1nc(-c2ccccc2)cc1NC(=O)C1CCCCC1	aSyn UTR act -69.5
CN1CCN(Cn2cc(/C=C/C(=O)c3ccccc3)c3ccccc32)CC1	aSyn UTR act -312
O=S(=O)(C/C(=C/CO)S(=O)(=O)c1ccccc1)c1ccccc1	aSyn UTR act -71
Cc1cccc(C(=O)Nc2ccc3ccccc3c2)c1	aSyn UTR act -110.9
CCn1c(O)c(N=NC(=O)c2cccs2)c2ccccc21	aSyn UTR act -67.3
CCOC(=O)C(=Cc1ccc(-c2ccsc2C(=O)OC)o1)C(=O)OCC	aSyn UTR act -87.9
O=C(NCC1COc2ccccc2O1)c1ccc(Cl)cc1 (stereo not given)	aSyn UTR act -92.6
COc1ccc(NC(=O)CSc2ccc3c4c(cccc24)C(=O)c2ccccc2-3)cc1	aSyn UTR act -65.5
O=C(N/N=C\c1ccc(F)cc1)c1ccc(F)cc1	aSyn UTR act -131.6
Nc1ccccc1NC(=O)NC(=O)c1ccccc1	aSyn UTR act -169
Cc1ccc(Nc2nc(N)nc(CC#N)n2)cc1	aSyn UTR act -117.6
COc1ccc(NC(=O)c2cccc(Oc3ccccc3)c2)cn1	aSyn UTR act -109
N/C(=N\OC(=O)c1cccc(F)c1)c1cccc([N+](=O)[O-])c1	aSyn UTR act -104
CC(C)Cc1ccc(/C=C/C(=O)NC2CC2)cc1	aSyn UTR act -108
O=[N+]([O-])c1cc(/C=N/O)ccc1Oc1ccccc1Cl	aSyn UTR act -65
C/C(=N\NC(=O)c1cccc(O)c1)c1ccc(NC(=O)Cc2ccccc2)cc1	aSyn UTR act -85
O=C(NC(=S)Nc1ccc2c(c1)OCCO2)c1ccco1	aSyn UTR act -114
COc1cc(C(=O)N/N=C/c2cn(Cc3cccc(F)c3)c3ccccc23)ccc1O	none
Clc1ccc(Cl)c(OCc2cc(-c3ccccc3Cl)on2)c1	aSyn UTR act -155
O=C(O)/C=C/c1ccc2ccccc2n1	aSyn UTR act -64
CCCN(CCC)CCNC(=O)c1cc2c(=O)n(CC)c3ccccc3c2s1	aSyn UTR act -173.7
O=C(Nc1nc2ccccc2[nH]1)C1CCN(S(=O)(=O)c2cccs2)CC1	aSyn UTR act -70
CCOc1ccc(NC2=C(OC)C(=O)c3ccccc3C2=O)cc1	aSyn UTR act -94
CCN(CC)c1ccc(/C=C/C(=O)C2C(=O)C=C(C)OC2=O)cc1 (stereo not given)	aSyn UTR act -240
